The whole screen tested about 2,300 compounds, of which about 790 (34%) were called active. Some of the results follow. Results with a measured potency or affinity are listed apart. Values without a mark were called inactive. The rule behind the calls is not given here.
Experiment: THP-1 cell cytotoxicity, dose response, cytotoxicity control for non-replicating M. tuberculosis project (AID 489025)
Details: THP-1 cell viability; series mostly up to 40 µM; viability: at the top concentration

Row | SMILES | viability [%]
1 | Cc1cccc(C2=N/C(=C\c3cccnc3)C(=O)O2)c1 | 117
2 | O=C(CCSc1nnc(-c2ccccc2)o1)N1CCOCC1 | 114
3 | Cc1cc(C)cc(OC(=O)c2cccnc2)c1 | 87.5
4 | O=C(OCn1nnc2ccccc2c1=O)c1ccc(N2CCOCC2)c([N+](=O)[O-])c1 | 105
5 | Cc1[nH]n(-c2ccccc2)c(=O)c1C=Nc1cnc2ccccc2c1 | 103
6 | Cc1cc(CN(C)C)c(O)c(C2(C)CCCCC2)c1 | 108
7 | Cc1cccc(NC(=O)COC(=O)c2cc3ccccc3oc2=O)c1 | 114
8 | O=C1NC(=O)C(=Cc2ccc(-c3ccc(Cl)cc3)o2)C(=O)N1 | 113
9 | O=C(Oc1c(-c2ccco2)oc2ccccc2c1=O)c1cccnc1 | 73.6
10 | CCOc1ccc(-c2nc3ccccc3c(=O)o2)cc1 | 116
11 | O=C(CCSc1ccccc1)N1CCCC1 | 109
12 | CCOc1ccc(OC(=O)c2ccc3c(=O)n4c(nc3c2)CCC4)cc1 | 93.9
13 | O=C(CCN1CCCCCC1)c1ccccc1 | 83.7
14 | CC(C)Oc1ccc(C(=O)CCN2CCCCC2)cc1 | 112
15 | CC(C)COc1ccc(C(=O)CCN2CCCCC2)cc1 | 88.7
16 | COc1ccc2cc(C(=O)C3CCCN(Cc4ccccn4)C3)ccc2c1 (configuration not stated) | 88
17 | COc1ccc(C(=O)CCN2CCCCCC2)cc1 | 75.2
18 | COc1ccc(NCC(=O)N2CCCC2)cc1Cl | 87.4
19 | CC1C/C(=N/NC(=O)c2cccc(F)c2)c2ccc(O)cc2C1 (configuration not stated) | 91.1
20 | CN1CCN(Cc2cc(C(C)(C)C)c(O)c(C(C)(C)C)c2)CC1 | 104
21 | COc1cc(/C=C2\C(=O)N(c3ccc(S(N)(=O)=O)cc3)N=C2C)ccc1OC(=O)c1ccco1 | 112
22 | CCC(C)n1nnc2c(=O)oc3ccccc3c21 (configuration not stated) | 98.7
23 | COc1ccc(OCC(=O)N/N=C2\CCc3ccccc32)cc1 | 115
24 | Cc1ccc(NC(CC(=O)c2ccccc2)C(=O)O)cc1Cl (configuration not stated) | 113
25 | CC(NC(=O)OCc1ccccc1)c1ccccc1 (configuration not stated) | 76.8
26 | O=C(c1cccc2cccc(O)c12)N1CCCCC1 | 113

Row | SMILES | viability [%]
27 | CCc1ccc(C(=O)NC2CCCCC2)s1 | 101
28 | CC(C)(NO)/C(=N\O)c1ccccc1 | 92.4
29 | Cc1c(Cl)cccc1NC(=O)C1COc2ccccc2O1 (configuration not stated) | 110
30 | O=S(=O)(CCN1CCN(c2ccccn2)CC1)c1ccc(Cl)cc1Cl | 107
31 | O=C1NC(=O)N(Cc2ccc(F)cc2)C(=O)/C1=C\c1ccc([N+](=O)[O-])s1 | 77
32 | O=C1NC(=O)C(=Cc2ccc(Oc3ccc([N+](=O)[O-])cc3)cc2)C(=O)N1 | 103
33 | COc1ccc(OC)c(N2C(=O)NC(=O)/C(=C/c3ccc([N+](=O)[O-])s3)C2=O)c1 | 92.7
34 | NNC(=O)COc1cccc(Oc2ccccc2)c1 | 105
35 | CC(C(=O)OCC(=O)c1ccccc1)N1C(=O)C2C3CCC(C3)C2C1=O (configuration not stated) | 98.3
36 | CC1=NN(C(=O)c2ccoc2C)C(O)(C(F)(F)F)C1 (configuration not stated) | 92.6
37 | CC1=NN(C(=O)c2csc(C)c2)C(O)(C(F)(F)F)C1 (configuration not stated) | 111
38 | CCC(=O)c1ccc(OCC(=O)OCC(=O)c2cc(C)n(C3CC3)c2C)cc1 | 106
39 | Cc1ccsc1C(=O)OCC(=O)NCCC1=CCCCC1 | 87.4
40 | NCCCN1CCOCC1 | 100
41 | O=C1CC(N2CCC(C(=O)N3CCCCC3)CC2)C(=O)N1 (configuration not stated) | 123
42 | COC(=O)c1cc(/C=C/c2ccccc2)on1 | 89.5
43 | COc1ccc(C(=O)CC(=O)C(=O)NCCc2cccc(C)c2)cc1 | 99.6
44 | O=C1NC(=O)N(Cc2ccco2)C(=O)/C1=C\c1cccn1CCOc1ccc(Cl)cc1 | 93.3
45 | CC(=O)c1c(O)cc(=O)n(-c2ccccc2)c1-c1ccc(C)cc1 | 125
46 | O=C(N/N=C/c1ccc(O)cc1)c1cccc(C(F)(F)F)c1 | 82.2
47 | O=C(Nc1nnc(C2=COCCO2)o1)c1cccc(C(F)(F)F)c1 | 73.8
48 | Cc1cc(NC(=O)COC(=O)COc2ccc(C(=O)c3ccccc3)cc2)no1 | 110
49 | CC1=NN(C(=O)COc2ccccc2)C(O)(c2ccccc2)C1 (configuration not stated) | 106
50 | CC1=NN(C(=O)c2ccccc2Cl)C(O)(c2ccccc2)C1 (configuration not stated) | 116
51 | CC1=NN(C(=O)c2ccc(C)o2)C(O)(c2ccccc2)C1 (configuration not stated) | 107
52 | CC1=NN(C(=O)c2ccccc2F)C(O)(c2ccc(Cl)cc2)C1 (configuration not stated) | 83.9

Row | SMILES | viability [%]
53 | CSc1ccc(COC(=O)CCS(=O)(=O)c2ccc(C)cc2)cc1 | 116
54 | CCc1nnc(NC(=O)CN2CCN(c3ccccc3F)CC2)s1 | 96.1
55 | CCOC(=O)COc1c(-c2ccc(OC)cc2)oc2ccccc2c1=O | 110
56 | O=C(OCc1nnc(-c2ccccc2)o1)c1cc([N+](=O)[O-])ccc1Cl | 122
57 | CCCOc1ccc(N2CC(C(=O)Nc3ccccc3F)CC2=O)cc1 (configuration not stated) | 110
58 | O=C(NC(=S)N1CCN(Cc2ccc3c(c2)OCO3)CC1)c1ccc(Cl)cc1 | 72.2
59 | Nc1ccc(Nc2ccccc2)cc1 | 86.8
60 | CC(C)=CCN1CCN(CCC2=C(C)CCCC2(C)C)CC1CCO (configuration not stated) | 80
61 | CC(C)c1ccc(OCC(=O)NC2=NCCS2)cc1 | 97
62 | O=C(Oc1ccccc1)c1ccc(NC(=O)c2ccco2)cc1 | 94.9
63 | O=C(/C=C/Nc1ccccc1O)c1ccco1 | 123
64 | CC1=NN(C(=O)COc2ccccc2C)C(O)(c2ccc(Cl)cc2)C1 (configuration not stated) | 70.8
65 | CC(C)(C)OC(=O)N/N=C\c1ccc(OC(=O)c2ccco2)cc1 | 113
66 | O=C(CNC(=O)c1ccc(Br)cc1)c1ccc(Br)cc1 | 101
67 | O=C(Nc1nccs1)c1ccc(Br)cc1 | 90.7
68 | O=C(CNC(=O)c1ccccc1)OC1CCCCC1 | 92.2
69 | O=[N+]([O-])c1ncccc1Oc1nc(-c2cccnc2)nc2ccccc12 | 88
70 | CCOc1ccc(N2CC(=O)Nc3ccccc3NCC2=O)cc1 | 92.6
71 | CCOc1cc(/C=N/NC(=O)c2ccccn2)ccc1OC(=O)c1cccs1 | 115
72 | CCOc1ccc(OCc2ccc(C(=O)OCc3ccccn3)o2)cc1 | 106
73 | COC(=O)c1ccc(COC(=O)c2ccccn2)cc1 | 121
74 | O=C(N[C@@H]1C[C@H]2CC[C@@H]1C2)c1ccco1 | 123
75 | Clc1ccc(SCCOCCN2CCc3ccccc3C2)cc1 | 87.8
76 | O=C(OCn1nnc2ccccc2c1=O)c1cccs1 | 121
77 | COc1ccccc1C1=NOC(COC(=O)c2ccc([N+](=O)[O-])cc2)C1 (configuration not stated) | 100
